In all, about 2,100 compounds went through this assay and about 180 (8.6%) showed an effect of 50% or more. The sample holds strong results, similar compounds and a random draw of the others, so the mix is not that of the screen.
Each compound was assayed on MOLM1 and UCSD/AML1 (averaged) (assay: cell viability relative to DMSO control (POC); higher = less growth inhibition). Conditions: 1 µM; 72 h.
Experimental: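 Primary viability screen in the 3q26 EVI1-high AML cell lines MOLM1 and UCSD/AML1 (1.5e3 cells/well, 384-well), compounds at 1 uM for 72 h. ATP CellTiter-Glo read-out given as percent of viable cells over DMSO control (POC), averaged over duplicates. DMSO was the negative control and 5 uM etoposide the positive control. This mapping covers the MicroSource Spectrum and Selleck anticancer libraries (drug names).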

SMILES	cell viability
O=c1c(O)c(-c2ccc(O)c(O)c2)oc2cc(O)ccc12	94%
C[C@]12CCC3c4ccc(OS(=O)(=O)O)cc4CCC3C1CC[C@H]2O (some centres undefined)	98.1%
O=C(O)c1cc(=O)c(O)c2c(O)c(O)c(O)cc2c1	115%
CNc1ccccc1C(=O)N1CCc2c([nH]c3ccccc23)C1=O	88.5%
Cc1occc(=O)c1O	103%
Cc1nc(Nc2ncc(C(=O)Nc3c(C)cccc3Cl)s2)cc(N2CCN(CCO)CC2)n1	29.5%
CCCC(=O)[O-].[Na+] [Sodium butyrate]	91.3%
OCCn1cc(-c2cnc3nnn(Cc4ccc5ncccc5c4)c3n2)cn1	26.7%
Cn1cc(-c2ccc3nnc(Sc4ccc5ncccc5c4)n3n2)cn1	82.3%
Cn1cc(-c2ccc3nnc(C(F)(F)c4ccc5ncccc5c4)n3n2)cn1	101%
C[C@]12CC[C@H](O)CC1=CC[C@@H]1[C@@H]2CC[C@]2(C)C(c3cccnc3)=CC[C@@H]12 [Abiraterone (CB-7598)]	102%
COc1cc2c(cc1OC)[C@@H]1Cc3ccc(OC)c(OC)c3CN1CC2	108%
CN(C)CCOc1ccc(-c2nc(-c3ccncc3)c(-c3ccc4c(c3)CC/C4=N\O)[nH]2)cc1	76.1%
COc1cc(/C=C/C(=O)O)ccc1O	104%
O=C1C=C2CC3(O)COc4cc(O)ccc4C3=C2C=C1O (centres undefined)	99.3%
Cc1cnc(NC(=O)Nc2cc(Br)c(C)cc2OC[C@@H]2CNCCO2)cn1	46.1%
COc1c2ccoc2nc2c(OC)c(OCC(O)C(C)(C)O)ccc12 (centres undefined)	90.2%
CC(C)=CC1C(CO)C1(C)C (centres undefined)	104%
Nc1ncnc2c1ncn2[C@H]1C[C@H](O)[C@@H](CO)O1	90.9%
CCc1cn([C@H]2C[C@H](O)[C@@H](CO)O2)c(=O)[nH]c1=O	91.5%
Nc1ncn([C@@H]2O[C@H](CO)[C@@H](O)[C@H]2O)c(=O)n1 [Azacitidine (Vidaza)]	84.2%
Nc1ncn([C@@H]2O[C@H](CO)[C@@H](O)[C@H]2O)c(=O)n1	77.4%
COc1nc(N)nc2c1ncn2[C@@H]1O[C@H](CO)[C@@H](O)[C@@H]1O [Nelarabine (Arranon)]	109%
O=c1[nH]c(=O)n([C@H]2C[C@H](O)[C@@H](CO)O2)cc1F [Floxuridine]	64.4%
Nc1nc(F)nc2c1ncn2[C@@H]1O[C@H](CO)[C@@H](O)[C@@H]1O [Fludarabine (Fludara)]	53%
NC(=O)c1ccc[n+]([C@@H]2O[C@H](COP(=O)([O-])OP(=O)(O)OC[C@H]3O[C@@H](n4cnc5c(N)ncnc54)[C@H](O)[C@@H]3O)[C@@H](O)[C@H]2O)c1	81.6%
Nc1nc(Cl)nc2c1ncn2[C@@H]1O[C@H](CO)[C@@H](O)[C@@H]1F [Clofarabine]	6.72%

SMILES	cell viability
Nc1ncn([C@H]2C[C@H](O)[C@@H](CO)O2)c(=O)n1 [Decitabine]	41.3%
Nc1nc(F)nc2c1ncn2[C@@H]1O[C@H](COP(=O)(O)O)[C@@H](O)[C@@H]1O [Fludarabine Phosphate (Fludara)]	44.2%
Nc1nc(F)nc2c1ncn2[C@@H]1O[C@H](COP(=O)(O)O)[C@@H](O)[C@@H]1O	74.4%
Nc1nc(Cl)nc2c1ncn2[C@H]1C[C@H](O)[C@@H](CO)O1 [Cladribine]	5.67%
Nc1ncnc2c1ncn2[C@@H]1O[C@H](COP(=O)(O)O)[C@@H](O)[C@H]1O	99.1%
O=c1[nH]c(=O)n([C@H]2C[C@H](O)[C@@H](CO)O2)cc1F	83.1%
OC[C@@H](O)[C@@H](O[C@@H]1O[C@H](CO)[C@@H](O)[C@H](O)[C@H]1O)[C@H](O)[C@@H](O)CO	92.2%
COc1ccc([C@H]2Oc3cc(OC)cc(OC)c3C[C@H]2O)cc1	98.4%
COC(=O)C[C@H]1C2(C)CC34OC5(C)O[C@@]6([C@H](OC)C(OC(=O)C(C)C)[C@]7(C)C(/C(=C(/OC)C(C)C)C(=O)O[C@H]7c7ccoc7)[C@@]6(O5)[C@H](OC)[C@@]3(OC)C2OC(C)=O)[C@]14C (some centres undefined)	105%
Cc1c(C(=O)O)c(O)cc2c1C(=O)c1c(O)c([C@@H]3O[C@H](CO)[C@@H](O)[C@H](O)[C@H]3O)c(O)c(O)c1C2=O	92.5%
O=C(O)c1cccc(O)c1O	107%
C[C@H]1[C@H](C)CC[C@]2(CO)CC[C@]3(C)C(=CC[C@@H]4[C@@]5(C)CC[C@H](O)C(C)(C)[C@@H]5CC[C@]43C)[C@H]12	110%
CC(=O)O[C@@H]1CC2C(C)(C)C(=O)CC[C@]2(C)C2CC[C@]3(C)C(=CC(=O)O[C@H]3c3ccoc3)[C@@]21C (some centres undefined)	110%
COc1c(OC)c2occc2c2oc(=O)ccc12	117%
CC(=O)O[C@H]1CC[C@]2(C)[C@H]3CC=C4[C@@H]5CC(C)(C)CC[C@]5(C)CC[C@@]4(C)[C@]3(C)CC[C@H]2C1(C)C [beta-AMYRIN ACETATE]	107%
CC(=O)CC(=O)CCC(=O)O	96.2%
CCOC(=O)c1c(C)cc(O)cc1O	104%
CC1=CCCC(C)=CCC(C)(C)C=CC1 [HUMULENE (alpha)]	113%
CN(C)Cc1ccc(-c2nc3cccc4c3n2CCNC4=O)cc1	100%
Nc1ccc(-c2ccc3ncc4ccc(=O)n(-c5cccc(C(F)(F)F)c5)c4c3c2)cn1 [Torin 2]	10%
CCC(=O)N1CCN(c2ccc(-n3c(=O)ccc4cnc5ccc(-c6cnc7ccccc7c6)cc5c43)cc2C(F)(F)F)CC1 [Torin 1]	20.8%
COc1ccc2c3n(c(=NC(=O)c4cccnc4)nc2c1OC)CCN3	64.3%
COc1cc(C)c(C(=O)O)c(O)c1	100%
S=C(NCc1ccc2c(c1)OCO2)N1CCN(c2ncnc3c2oc2ccccc23)CC1 [Amuvatinib (MP-470)]	77.9%
COC(=O)[C@@H]1OC(=O)[C@H]2O[C@@]23[C@@]1(C)CCC1[C@@]2(C)CCC(=O)C(C)(C)C2C[C@@H](OC(C)=O)[C@]13C (some centres undefined)	99%
O=C(Nc1c[nH]nc1-c1nc2ccc(CN3CCOCC3)cc2[nH]1)NC1CC1	17.5%
CC(=O)Oc1cc(OC(C)=O)c2c(c1)O[C@H](c1ccc(OC(C)=O)c(OC(C)=O)c1)[C@H](OC(C)=O)C2	104%

Source: the supplement of paper PMC11150407
